Compounds with a hit are over-represented: about 21% of the library has one in this group of screens.
Pf growth 96h = P. falciparum growth inhibition at 96 hours. P. falciparum luciferase reporter growth, 96 h. Potency, µM (highest dose often 28.7 µM), actives largely listed as inhibitors. hit rate 6.9% among 320,000. AID 504834; active = well fitted inhibition curve with a large enough effect; inconclusive = small, poorly fitted or top-dose-only effect, or another doubt; inactive = no such curve, though single readings can be large or run the other way
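Compounds incubated with erythrocytes infected by luciferase-expressing P. falciparum (2% hematocrit, 0.05% parasitemia final) for 96 hours, 37 C in 5% CO2. Growth inhibition scored as decreased luciferase luminescence.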
Shiga inhibitor = Shiga toxin inhibition; Vero cells, Shiga toxin protein synthesis inhibition reporter; inhibition, % at 38.7 µM; hit rate 9.2% among 290,000; AID 2315; in the data active = inhibition mostly above about 28%, no sharp cut-off; inactive = mostly below about 43%
NS1 inh = blocks influenza NS1 protein function | Potency, µM (top dose mostly 46.1 µM) | hit rate 0.4% among 270,000; note: actives are rising curves; nearly all actives have a fitted effect of over 50% in size
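Growth recovery, yeast-based: influenza A NS1 expressed in S. cerevisiae causes slow growth, and suppressors are detected by OD600. The parent strain without NS1 is used as positive control.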
Pf growth 48h = inhibits P. falciparum growth in the first generation, 48 h; P. falciparum luciferase growth in erythrocytes, 48 h; Potency, µM (series often up to 28.7 µM), most hits filed as inhibitors; hit rate 5.9% among 310,000; AID 504832; active = well fitted inhibition curve with a large enough effect; inconclusive = small, poorly fitted or top-dose-only effect, or another doubt; inactive = no such curve, though single readings can be large or run the other way
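Parasite viability was followed by luminescence of a genomically integrated firefly luciferase. Cultures held 0.1% parasitemia at 2% hematocrit (final), incubated under 5% CO2 at 37 C.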
CHX counter = counter-screen for Shiga toxin inhibitors: cycloheximide protein synthesis inhibition; cell reporter, cycloheximide protein synthesis inhibition counterscreen; max response, %; hit rate 12% among 300,000; in the data active = max response mostly above about 13%, no sharp cut-off; inactive = mostly below about 14%; note: read at 38.3 µM for the half of the compounds with a filed dose
SARS PLP yeast = SARS-CoV PLP inhibition in yeast; S. cerevisiae expressing SARS-CoV PLpro, growth rescue; Potency, µM (titrated, usually from 32.9 µM), usual class: activators; hit rate 0.19% among 330,000; AID 485353; note: nearly all actives have a fitted effect of over 55% in size
Hits are given with their value; 0 = inactive; ? = inconclusive; - = not tested or not shown; [ ] = dose if it differs, or a comment. Unless noted, calls come from the whole dose curve.

SMILES	Pf growth 96h	Shiga inhibitor	NS1 inh	Pf growth 48h	CHX counter	SARS PLP yeast
c1ccc(C(c2ccccc2)c2nc(-c3cccnc3)no2)cc1	?	0	0	?	0	0
ClCc1csc(-c2ccccc2Cl)n1	0	0	-	0	0	0
CC(C)c1nnc(SCC(=O)NC2CCCC2)n1C	0	0	0	?	0	0
Cc1cc(-c2nnc(CCC(=O)N(C)CCc3ccccc3)o2)no1	0	74.0	0	0	19.4	0
CCOc1ccc(CCNC(=O)COC(=O)/C=C/c2ccc(OCC#N)c(OC)c2)cc1OCC	0	0	?	0	0	0
O=C1N(CCCCN2C(=O)C3(OCCO3)c3ccccc32)c2ccccc2C12OCCO2	0	0	0	0	0	0
CC(C)CCNc1nc2c(c(=O)n(Cc3cccc(F)c3)c(=O)n2C)n1C	12µM	0	0	?	0	0
COc1ccc(C)cc1NC(=O)COC(C)=O	0	0	0	-	0	0
NC(=O)c1ccccc1NC(=O)/C=C/c1cccc(Cl)c1	0	117.9	0	0	44.9	0
CC(C)C(NC(=O)c1ccc(C(C)(C)C)cc1)C(=O)Nc1cccc(S(N)(=O)=O)c1 (centres undefined)	?	0	0	?	0	0
O=C(c1ccc(Cl)nc1)c1cccs1	0	0	0	0	0	0
CC1(C)N=C(N)N=C(N)N1c1cccc(C(=O)O)c1	-	0	0	0	0	0
Cn1c(=O)c2c(nc(NCc3ccccc3)n2C)n(C)c1=O	-	0	0	0	0	0
CC(=O)c1sc(NC(=O)c2ccc(Cn3cc(Br)cn3)o2)nc1C	0	0	0	0	0	0
O=C(c1ccc2[nH]c(=O)c(=O)[nH]c2c1)N1CCc2ccccc21	0	0	0	0	0	?
CCC(C)(C)NC(=O)C(c1cccc(OC)c1OC)N(CCC(C)C)C(=O)CCC(=O)Nc1cc(C)on1 (centres undefined)	0	0	0	?	0	0
O=C(C1=C[C@@H](c2coc3ccccc3c2=O)C[C@@H](OCc2ccc(CO)cc2)O1)N1CCN(Cc2ccccc2)CC1	?	0	0	?	0	0
COc1ccccc1NCC(O)COc1ccc(C(C)(C)C)cc1 (centres undefined)	0	0	0	0	0	0
CCOC(=O)C1(Cc2ccccc2)CCN(Cc2cccc(OC)c2O)CC1	10.4µM	0	0	?	0	0
CC(=O)Nc1c(O)nc(SCC(=O)Nc2cccc(C)c2)[nH]c1=O	0	0	0	-	0	0
COc1ccccc1CN1C(=O)c2ccccc2C1C(=O)NC1CCC(C)CC1 (centres undefined)	?	0	-	?	0	0
Cc1ccc(NC(=O)c2cc(S(=O)(=O)N3CCOCC3)cn2C)cc1Cl	0	0	0	0	0	0
Cn1c(C(=O)c2ccncc2)cc2ccccc21	?	0	0	13.1µM	0	0
O=C(Nc1cccc(Cl)c1)N1N=CCC1c1ccccc1 (centres undefined)	0	0	0	0	0	0
CCOC(=O)N1CCN(C(=O)C2CCN(S(=O)(=O)c3cc(Cl)ccc3Cl)CC2)CC1	0	0	0	7.4µM	0	0
SMILES	Pf growth 96h	Shiga inhibitor	NS1 inh	Pf growth 48h	CHX counter	SARS PLP yeast
COc1ccccc1-c1cc(-c2cc(Cl)ccc2O)n[nH]1	0	0	0	0	17	0
CCc1nnc(NC(=O)c2ccc3ccccc3n2)s1	0	70	-	0	45	0
Cc1ccc2c(N)c(C(=O)N(c3ccccc3)c3ccccc3)sc2n1	?	0	0	9.3µM	0	0
COc1ccc([C@@H]2[C@@H]3C(=O)N(C(C)(C)C)C(=O)[C@@H]3[C@]3(CC(C)C)C(=O)N(c4ccc(C(F)(F)F)cc4)C(=O)N23)cc1	3.7µM	0	0	12µM	0	0
O=C(OCn1nnc2ccccc2c1=O)c1cccc(S(=O)(=O)N2CCOCC2)c1	0	-	-	?	-	0
COC(=O)C1CN(C(=O)COc2ccc(C)cc2)c2ccccc2O1 (centres undefined)	0	0	0	0	0	0
C/C(=N\Nc1nc(C)cc(C)n1)c1ccc(N2CCOCC2)cc1	?	0	-	?	0	0
Cn1c(NCc2ccccc2)nc2c1c(=O)n(Cc1ccccc1)c(=O)n2C	3.7µM	0	0	7.4µM	0	0
Cc1cc(C)c2c(N)c(C(=O)c3ccc(Cl)cc3Cl)sc2n1	0	0	0	13µM	0	0
CCc1c(O)nc(SCC(=O)Nc2nc3ccccc3s2)n(C2CCCCC2)c1=O	0	0	0	0	0	0
Cc1csc(=O)n1CCC(=O)OCC(=O)Nc1cccc(C#N)c1	0	-	-	0	-	0
CCOC(=O)C1=C(C)NC(C)=C(C(=O)OCC)C1/C=C/c1ccccc1OC	?	0	0	9.3µM	0	0
CC(C)CCN(CC(=O)NCc1ccc(F)cc1)S(=O)(=O)c1ccccc1F	0	0	0	0	0	0
Cc1ccc(-c2cnn(-c3ccccc3)c2N)cc1	0	41	0	0	32	0
Cc1[nH]c2ccccc2c1/C=C/C(=O)c1ccccc1	0	86	0	0	25	0
Cc1nn(-c2ccccc2)c2nc(C(Cl)(Cl)Cl)[nH]c(=O)c12	0	0	0	0	0	0
CCN1CCN(S(=O)(=O)c2ccc(Cl)c(C(=O)NC3CCCCC3)c2)CC1	0	-	-	0	-	0
Cc1nn2c(N3CCN(C(=O)c4ccco4)CC3)cc(C(C)(C)C)nc2c1-c1ccccc1	4.7µM	0	0	?	0	0
Clc1cccc(Cl)c1COc1ccncc1	0	0	0	0	0	?
CC(C)C(=O)Nc1ccc(C(=O)Nc2ccc(S(=O)(=O)N3CCOCC3)cc2)cc1	0	0	0	?	0	0
CC(=O)N1N=C(c2ccco2)CC1c1ccc(Br)cc1 (centres undefined)	10µM	0	0	0	0	0
O=c1oc2c(O)cccc2cc1-c1nc2ccccc2[nH]1	0	69	0	0	47	0
CC1CCCC(C)N1C(=O)c1cc(-c2ccc3c(c2)OCO3)on1 (centres undefined)	0	77.9	0	0	53.6	0
N/C(=N\OC(=O)CCCOc1ccccc1)c1ccccc1	0	0	0	0	23	0
Cc1cccc(NC(=O)Nc2ccc(C)c(C)c2)n1	-	54	0	0	24	0
SMILES	Pf growth 96h	Shiga inhibitor	NS1 inh	Pf growth 48h	CHX counter	SARS PLP yeast
CC(C(=O)c1ccccc1)[n+]1cccc(C(N)=O)c1 (centres undefined)	0	0	0	0	0	0
COc1cc(/C=N/Nc2ccccn2)ccc1OCC(C)C	?	62	-	0	34	0
NC(=O)N/N=C/c1ccccc1OC(=O)c1cc2ccccc2oc1=O	0	77	0	0	26	0
CCOC(=O)c1cnc2ccccc2c1NCc1ccco1	?	52.1	0	?	22.6	0
CCCc1cc(C(=O)Cc2nc3ccccc3s2)c(O)cc1O	?	0	0	?	0	0
CCOC(=O)C1(Cc2cccc(Cl)c2)CCCN(C(=O)CCN2CCCC2=O)C1 (centres undefined)	0	0	0	0	24.7	?
Cc1ccc2nc(N3C(=O)C(O)=C(C(=O)c4ccco4)C3c3cccs3)sc2c1 (centres undefined)	0	68.4	0	0	34.2	0
O=C(/C=C/c1ccco1)NC(=S)Nc1ccccc1N1CCOCC1	?	0	0	13.1µM	0	0

Screening data from PubChem BioAssay.
